D2 PAM-1: human D2 receptor positive allosteric modulation; P14416; DiscoveRx D2 beta-arrestin cells, luminescence, 90 min; 100% = 57 uM dopamine signal; potentiation, % (no concentration beside the values); hit rate 0.23% among 360,000; in the data active = potentiation above about 50%; inconclusive = mostly about 30% to 49%
Target sequence (P14416 whole entry, looked up): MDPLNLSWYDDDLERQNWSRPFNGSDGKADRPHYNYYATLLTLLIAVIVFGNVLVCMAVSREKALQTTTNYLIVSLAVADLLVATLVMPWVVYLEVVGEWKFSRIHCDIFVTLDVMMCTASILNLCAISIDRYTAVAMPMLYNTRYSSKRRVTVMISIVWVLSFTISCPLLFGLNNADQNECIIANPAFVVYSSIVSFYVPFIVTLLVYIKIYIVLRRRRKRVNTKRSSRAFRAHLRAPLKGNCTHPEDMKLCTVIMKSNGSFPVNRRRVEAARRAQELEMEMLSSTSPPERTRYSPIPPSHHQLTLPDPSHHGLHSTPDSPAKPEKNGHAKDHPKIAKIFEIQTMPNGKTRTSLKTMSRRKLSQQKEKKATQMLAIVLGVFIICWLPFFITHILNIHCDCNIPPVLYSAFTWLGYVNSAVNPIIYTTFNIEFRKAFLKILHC
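PathHunter beta-arrestin assay in DiscoveRx D2 cells. Compounds were added with an EC20 of dopamine (50 nM final) for 90 min at 37 deg C. Luminescence was read 1 h after detection reagent, with 57 uM dopamine as the EC100 control.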
D2 PAM-2: positive allosteric modulators of human D2 dopamine receptor; potentiation, % at 10 µM; HEK293 T-REx D2, calcium flux, EC20 dopamine potentiation; P14416; hit rate 0.34% among 340,000;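 active = potentiation over 3 SD above the plate norm, cut at about 30% in these data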
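Potentiation of an EC20 dopamine calcium response is measured in a force-coupled, tetracycline-inducible Hek293 Trex D2 line. Compound-only kinetic reads over 180 s flag agonists before dopamine addition.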
B2AR arrestin: recruits beta-arrestin to the human beta2-adrenergic receptor. P07550. beta-arrestin recruitment to beta2AR, cell-based reporter. Potency, µM (doses to about 46.1 µM), most hits filed as activators. hit rate 0.02% among 330,000. AID 492947; also: nearly all actives have a fitted effect of over 65% in size
D2 ag-1: human D2 receptor agonism in beta-arrestin assay; DiscoveRx PathHunter D2 beta-arrestin, luminescence, 90 min; 100% = 57 uM dopamine signal; hit rate 0.084% among 360,000; activation, % (concentration not given with the values); P14416; in the data active = activation above about 40%; inconclusive = between about 15% and that limit
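DiscoveRx PathHunter D2 beta-arrestin cells (2,100/well) attached overnight, then compound-stimulated 90 min at 37 C in HBSS/10 mM HEPES/0.1% Tween-20 buffer; beta-galactosidase complementation read by luminescence after 1 h at ambient temperature. Dopamine 57 uM final (EC100) as control.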
D2 ag-2: activates the human D2 dopamine receptor; HEK293 T-REx D2 cells, calcium flux agonist mode; activation, % at 2 µM; hit rate 0.53% among 340,000; AID 485358;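 active = activation over 3 SD above normal in the single-dose calcium agonist read, cut at about 30% in these data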
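Agonism scored from kinetic calcium signal (1 read/sec, 180 s) following compound pin transfer, after a 10 s baseline. Cells: HEK293 Trex line expressing inducible D2 receptor coupled to calcium, dye-loaded after overnight culture at 30 C.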
D2 antagonist: antagonists of human D2 dopamine receptor; HEK293 TREx D2 cells, calcium flux, dopamine EC80; P14416; hit rate 2% among 340,000; AID 485344; inhibition, % at 10 µM; in the data active = inhibition above about 30%; inactive = below that, where a call was filed
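Compounds are added to dye-loaded, induced HEK293 T-REx cells coupled to calcium release via D2; after a 3 min kinetic read an EC80 dopamine stimulus is given and fluorescence is recorded for 3 more min.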
D3 arrestin ag: activates human D3 dopamine receptor beta-arrestin recruitment. Potency, µM (series often up to 76.9 µM), actives largely listed as activators. DiscoveRx D3 beta-arrestin cells, luminescence, 90 min. hit rate 4% among 2,300. shares compounds with D2 ag-2; also: nearly all actives have a fitted effect of over 70% in size
D2 ag-3: counter-screen for D3 agonists: human D2 dopamine receptor agonism; shares compounds with D2 ag-2; DiscoveRx PathHunter D2 beta-arrestin, luminescence, 90 min; response scale: percent relative to full dopamine signal; Potency, µM (doses to about 76.9 µM), most hits filed as activators; hit rate 5.9% among 2,300; also: nearly all actives have a fitted effect of over 70% in size
Of the large screens only hits and unclear results are named; the others gave an inactive call (follow-up assays come after a bar, where shown). Hits are enriched below; roughly 2.4% of the tested compounds scored in any of these assays. Unless noted, calls follow the shape of the dose curve; as a rule, active = well fitted activation curve with a large enough effect; inconclusive = small, poorly fitted or top-dose-only effect; inactive = flat fitted curve, though single readings scatter.

CCN(CC)CC(C)(C)C(=O)/C=C/c1ccc(/C=C/C(=O)C(C)(C)CN(CC)CC)cc1	none (no result: D2 PAM-2, B2AR arrestin, D2 ag-2, D2 antagonist)
O=C(Nc1ccc(NC(=O)C2CC2)cc1)c1ccco1	none
COc1cc2oc(=O)cc(-c3ccc(-c4ccc(C#N)cc4)cc3)c2c(OC)c1OC	none (no result: D2 PAM-1, D2 PAM-2, D2 ag-2, D2 antagonist)
CCCN1CCN(C(=O)c2cc3c(s2)-c2ccccc2S(=O)(=O)C3)CC1	none (no result: D2 PAM-1, D2 ag-1)
Cc1cccc(Cn2c(=O)oc3ccc(C)cc32)c1	D2 antagonist 31.5 | D3 arrestin ag inactive | D2 ag-3 inactive
NC(=O)c1ccccc1NS(=O)(=O)c1ccc(S(=O)(=O)N2CCCC2)cc1	none
CC(=O)Oc1ccccc1-c1nc(C)nc(N(C)C(C)=O)n1	none
Cc1cc(=O)[nH]c2c(C)cc(S(=O)(=O)NCc3ccccc3)cc12	D2 ag-2 36 | D3 arrestin ag inactive | D2 ag-3 inactive
Cn1c(CCN2CCN(c3ccccn3)CC2)nc2cc(NC(=O)COc3ccc(Cl)cc3)ccc21	D2 antagonist 37.5 | D3 arrestin ag inactive | D2 ag-3 inconclusive
CC1CN(C(=O)CNC(=O)Cc2cccc3ccccc23)CC(C)O1 (centres undefined)	none | D3 arrestin ag inactive | D2 ag-3 inactive
O=C(NCc1ccc2c(c1)OCO2)c1cc(-c2ccccc2Cl)on1	none
Fc1cccc(/C=N/NC(=S)Nc2ccccc2Cl)c1	none
CC1(NC(=S)Nc2ccc3ccccc3c2)CCS(=O)(=O)C1 (centres undefined)	D2 antagonist 37 | D3 arrestin ag inactive | D2 ag-3 inactive
O=C(c1ccc2c(=O)n3c(nc2c1)CCCCC3)N1CCN(c2ccc(F)cc2)CC1	none
Cc1cccc(-n2ncc(C(=O)N3CCN(C(=O)c4ccco4)CC3)c2C2CCN(C(=O)OC(C)(C)C)CC2)c1	none (no result: D2 PAM-1, B2AR arrestin, D2 ag-1, D2 antagonist)
Cc1ccc(N(CC(=O)NCc2ccco2)C(=O)CCC(=O)Nc2ccccn2)c(C)c1	none
CN1C(=O)N(CC(=O)Nc2sccc2C(N)=O)C(=O)C12CCCCC2	none
O=C1Nc2ccc(F)cc2C12OCCO2	none
CCCCC(=O)OCc1c(-c2cccc(OC)c2)ncc2ccccc12	none | D3 arrestin ag inactive | D2 ag-3 inactive
COCc1cc(C)nc(SCc2ccc(F)cc2)c1C#N	D2 antagonist 41.6 | D3 arrestin ag inactive | D2 ag-3 inactive
CCN(CC)C(=O)[C@H]1C[C@H](CC(=O)NCCCOC)C(=O)N2CCc3c([nH]c4cc(CCC(=O)N(C)C)ccc34)[C@]12C	none (no result: D2 PAM-1, D2 PAM-2, D2 ag-2, D2 antagonist)
Cc1ccc2c(C)c(C(=O)N3CCN(Cc4ccc5c(c4)OCO5)CC3)oc2c1C	none
CC(NC(=O)CCNS(=O)(=O)c1cccc2nsnc12)c1ccccc1 (centres undefined)	none
CC1=Nc2ccccc2/C1=C/c1sc(=N)n(-c2nccs2)c1O	none | D3 arrestin ag inactive | D2 ag-3 inactive
CCOc1ccc(-c2nc(SCC(=O)Nc3ccc4c(c3)OCCO4)c(-c3ccc(F)cc3)[nH]2)cc1	none (no result: D2 PAM-1, B2AR arrestin, D2 ag-1, D2 antagonist)
CCOC(=O)Nc1ccc(S(=O)(=O)Nc2nccc(C)n2)cc1	D2 ag-2 50 | D3 arrestin ag inactive | D2 ag-3 inactive
COC(=O)c1cc(CN2CCN(c3ccccc3)CC2)ccc1O	none | D3 arrestin ag inactive | D2 ag-3 inactive
c1ccc(CCCN2CCN(c3ccccc3)CC2)cc1	D2 antagonist 78.9 | D3 arrestin ag inactive | D2 ag-3 inactive

Bioassay records as filed in PubChem.
